This is part of a sample that, as a whole, favours compounds with a hit. Of some 83,000 tested, about 20% had one in any assay.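 The test compound was applied at a single concentration to cells in 96-well plates for 48 hours, and percent growth was recorded.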 Unmarked numbers belong to inactive results. The source made the active and inactive calls. Rule for the calls: active = growth percent below 10; inactive = the rest.

The assay relates to UACC-62 melanoma. Nature of the assay: NCI-60 one-dose screen, 48 h (100 = growth as untreated, 0 = no growth, -100 = all killed). The settings on record: 10 µM unless noted.
With `Cc1ccc2c(c1)n([O-])c1cc(Cl)ccc1[n+]2=O`, the growth was 89%.
As for `CN1/C(=C\C=C\C2=[N+](C)c3ccccc3C2(C)C)C(C)(C)c2ccccc21`, the growth is -77.3% (active).
Turning to `CC/C(=C(\c1ccccc1)c1ccc(OCCNC)cc1)c1ccccc1`, the growth is -99.1% (active).
For the molecule `CCN(CC)Cc1cc(Nc2c3ccc(Cl)cc3nc3c(C)cccc23)ccc1O`, the growth is -79.3% (active).
On to `C=CC[N+]1(CCO)CCN=C1CCCCCCCCCCCCC` (centres undefined), for which the growth is -96.5% (active).
As to `N#Cc1ccc(NC(=O)Nc2ccc(Cc3ccc(NC(=O)Nc4ccc(C#N)cc4)cc3)cc2)cc1`, the growth was 14.2%.
As for `CC1=NNC(=O)C1C` (centres undefined), the growth is 94.5%.
For the molecule `COc1nc2c(cc1S(=O)(=O)c1ccccc1)CCc1c-2cnn1Cc1ccccc1`, the growth was 52%.
To `O=C(/C=C\c1ccc2ccccc2n1)c1cc(Cl)ccc1O` belongs 71.4%; to `CCc1ccc(C(c2ccc(CC)cc2)C(Cl)(Cl)CCl)cc1`, 88.2%.
With `C=CCSc1nnc(-c2ccc(C(C)(C)C)cc2)n1-c1cccc(C(F)(F)F)c1`, the growth was 42.4%.
Turning to `CSc1ncnc2c1ncn2C1CCCO1` (centres undefined), the growth was 88.5%.
As for `OCC1C2C=CC(C2)C1CO` (centres undefined), the growth was 107%.
On to `Cc1ccc(/C=C2\Oc3cc(OCC(=O)c4ccc(Cl)cc4)ccc3C2=O)cc1`, for which the growth was 92.7%.
Regarding `Cn1c2c(Cl)c(Cl)ccc2c2ccn3c(=O)c4ccccc4nc3c21`, the growth was 90.6%.
Take `CSc1[nH]c2ncnc(N)c2c1C#N`: the growth is 85.9%.
Turning to `CCN(CC)CCCC(C)NCCCNc1cccc2cccnc12` (centres undefined), the growth is 90.4%.
Turning to `C=CC[N+]1(CC)CCN=C1CCCCCCCCCCCCCCCCC` (centres undefined), the growth was -86.1% (active).
For `CCN(CC)CCCNc1cc(OC)cc2nc3cc(Cl)ccc3nc12`, the growth was -80.6% (active).
Turning to `CCCCCCCCCCNC(=O)CCl`, the growth was 73.8%.
Consider `CCOC(=S)SCc1ccc(Cl)cc1`, for which the growth is 95.5%.
In the case of `O=C(O)c1ccc2c(c1Sc1ccccc1)C(=O)c1ccccc1C2=O`, the growth was 87.5%.
Consider `CCN(CC)CC(C)Nc1ccc([N+](=O)[O-])c2sc3ccccc3c(=O)c12` (centres undefined), for which the growth is 33.5%.
In the case of `Cc1cc2c(cc1C)NC1=C(N2)OC(c2c3ccccc3cc3ccccc23)C1=O` (centres undefined), the growth is 3.19% (active).
In the case of `O=C(Nc1ccc(CN2CCOCC2)cc1)c1[nH]ncc1Nc1ncnc2sccc12`, the growth was 10.1%.
On to `CCOC(=O)C(C#N)C1CCCCC1` (centres undefined), for which the growth was 75.6%.
Consider `Nc1cccc(NC(=O)C(=O)Nc2cccc(N)c2)c1`, for which the growth was 90.6%.
As for `CN(CC(=O)N(Cc1ccc(C2CCCCC2)cc1)c1ccc(C(=O)NO)cc1)S(=O)(=O)c1c(F)c(F)c(F)c(F)c1F`, the growth is 94.5%.
Take `CCN(CC)c1ccc(/C=C/C2=[N+](C)c3ccccc3C2(C)C)cc1`: the growth is 16%.
With `CN(C)c1ccc(/C=C(\C#N)c2nc3ccccc3s2)cc1`, the growth is 101%.
To `CCN(CC)CC(O)CNc1c2ccc([N+](=O)[O-])cc2nc2cc(OC)c(OC)cc12` (centres undefined) belongs -77.6% (active); to `COc1nc2c(cc1S(=O)(=O)c1ccccc1)CCc1c-2cnn1-c1ccc(Cl)cc1`, 88.7%.
The figure for `Cc1cc(-c2nc3ccccc3s2)ccc1NC(=O)COc1ccc(Cl)cc1` is 96.1%; for `N#Cc1c(N)nc(N)nc1Nc1ccc(Br)cc1` it is 86.4%; for `CCN(CC)CC(C)(C)C(=O)/C=C/c1ccccc1` it is 39.8%.
To `CNc1cc2nc3cc(NC)c(C)cc3cc2cc1C` belongs 45.7%; to `O=C(COc1cccc(/C=C2/Oc3ccccc3C2=O)c1)Nc1nccs1`, 82.9%; to `O=C(Cc1ccccc1)c1ccc(Cl)cc1`, 93.2%.
On to `O=C(O)c1cccnc1Br`, for which the growth is 96%.

The values are drawn from PubChem BioAssay (NCI).
